Compound activity deposited in PubChem by several laboratories.
Hits are enriched below; roughly 3.5% of the tested compounds scored in any of these assays.
Bead autofluor: flagged as autofluorescent in microsphere protease counterscreen | 360,000 tested, 3.1% active | compound autofluorescence counterscreen, microsphere flow cytometry; hits give high values | fluorescence intensity (test concentration not listed); in the data active = fluorescence intensity above about 16000; inconclusive = no clear call, values can overlap the other calls
Anthrax LF prot: Bacillus anthracis LF protease inhibitors, primary screen, biochemical, multiplex microsphere, MLPCN library | inhibition, % at 10 µM | multiplex microsphere protease cleavage assay | 360,000 tested, 0.12% active | Lethal factor (Bacillus anthracis), P15917; note: plate controls were buffer without enzyme for full effect and enzyme alone for no effect
Target sequence (P15917 whole entry, looked up): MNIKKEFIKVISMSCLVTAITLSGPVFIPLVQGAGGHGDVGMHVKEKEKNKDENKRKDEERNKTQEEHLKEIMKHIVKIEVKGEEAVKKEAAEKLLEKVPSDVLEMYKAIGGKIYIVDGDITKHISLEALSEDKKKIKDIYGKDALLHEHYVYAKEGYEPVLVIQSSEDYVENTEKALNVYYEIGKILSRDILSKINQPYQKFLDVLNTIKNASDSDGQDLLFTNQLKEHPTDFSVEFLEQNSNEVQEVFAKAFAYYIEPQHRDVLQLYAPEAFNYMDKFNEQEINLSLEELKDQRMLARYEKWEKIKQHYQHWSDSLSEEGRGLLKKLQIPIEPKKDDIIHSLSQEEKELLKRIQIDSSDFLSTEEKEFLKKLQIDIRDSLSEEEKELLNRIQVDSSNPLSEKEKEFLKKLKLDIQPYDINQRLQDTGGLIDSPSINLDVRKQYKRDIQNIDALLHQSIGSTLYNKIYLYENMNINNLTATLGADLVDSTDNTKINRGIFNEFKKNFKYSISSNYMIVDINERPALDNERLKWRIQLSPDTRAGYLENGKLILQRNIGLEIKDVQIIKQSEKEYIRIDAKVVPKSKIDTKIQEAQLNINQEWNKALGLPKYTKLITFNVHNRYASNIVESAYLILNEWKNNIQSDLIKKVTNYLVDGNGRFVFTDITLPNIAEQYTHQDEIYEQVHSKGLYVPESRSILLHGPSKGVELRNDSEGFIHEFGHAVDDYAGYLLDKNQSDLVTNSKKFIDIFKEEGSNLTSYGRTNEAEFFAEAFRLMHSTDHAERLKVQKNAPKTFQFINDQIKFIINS
BoNT F protease: BoNT/F light chain protease inhibitors, primary screen, biochemical, flow cytometry, MLPCN library | Botulinum neurotoxin type F light chain protease (Clostridium botulinum) | Multiplex microsphere protease cleavage assay | inhibition, % at 10 µM | AID 588497, 2011 | 360,000 tested, 0.22% active; in the data active = inhibition above about 35%, passing the limit was not always enough; inconclusive = no clear call, values can overlap the other calls; note: plate controls were buffer without enzyme for full effect and enzyme alone for no effect
BH1578 lux ind: inducers of Vibrio cholerae quorum light production without autoinducers, primary screen, BH1578 luxS cqsA deficient, single point | V. cholerae BH1578 lux reporter, luminescence, 6 h | activation, % at 18.7 µM | 350,000 tested, 0.16% active; in the data active = activation mostly above about 9.7%, no sharp cut-off; inconclusive = no clear call, values can overlap the other calls; inactive = mostly below about 3.7%
BoNT A protease: BoNT/A light chain protease inhibitors, primary screen, biochemical, flow cytometry, MLPCN library; Botulinum neurotoxin type A light chain protease (Clostridium botulinum A str. ATCC 3502); multiplex microsphere protease substrate cleavage; inhibition, % at 10 µM; 360,000 tested, 0.17% active; note: plate controls were buffer without enzyme for full effect and enzyme alone for no effect
* marks the source's active call; other numbers are inactive results; i = inactive; u = inconclusive; x = not tested or not shown; + = active, no number. Cut-off read from the data, not from the text of the source, unless noted: active = inhibition above about 30%; inconclusive = no clear call, values can overlap the other calls; inactive = below that.

SMILES	Bead autofluor	Anthrax LF prot	BoNT F protease	BH1578 lux ind	BoNT A protease
COc1ccc(-c2cc(C(=O)NC3CCCC3)no2)cc1OC	22323*	2	-1	-1	0
Cc1cccc(-n2ncc3c(N4CCCc5ccccc54)ncnc32)c1	20241*	-6	0	i	1
O=S(=O)(Nc1nc2c(s1)CCCC2)c1ccc2ccccc2c1	u	-9	-2	17*	-1
O=C(Cn1cnc2ccccc2c1=O)Nc1ccc2c(c1)CCC2	23574*	-2	1	0	-1
Cc1cc(/C=N/NC(=O)c2cccs2)c(C)n1-c1cnccn1	2743	0	47*	0	4
CCOc1ccc(NCC(=O)Nc2ccc(Cl)cc2C)cc1	19405*	-11	-21	i	1
COc1ccc(NC(=O)CCCn2nc(C)c3c(C)n(-c4ccccc4)nc3c2=O)cc1	6663	-3	9	-1	-1
CC(C)(C)c1nnc(NC(=O)C2CCN(c3ncccn3)CC2)s1	21096*	1	-3	0	-3
O=C(c1ccc(Cl)s1)N1CCc2ccccc21	20271*	1	-4	-1	-2
Cn1c(=O)[nH]c(=O)c2c1nc(N1CCCCCC1)n2CCOc1ccccc1	3291	-4	-1	0	0
O=S(=O)(CCc1ccncc1)C1Cc2cccc3cccc1c23 (configuration not stated)	4032	-8	u	-1	-2
COc1ccc(NC(=O)CCC(=O)Nc2ccc3nc(N4CCOCC4)cc(C)c3c2)c(OC)c1	5267	0	-5	0	0
COc1nc(C#N)c(N2CCOCC2)o1	23391*	-2	-3	1	-2
CCOC(=O)C1=C(c2ccccc2)NC(=O)NC1c1ccc(OC)c(OC)c1 (configuration not stated)	4201	-6	4	0	0
O=C(c1ccco1)N1CCN(C(=O)c2nn3cccnc3c2Cl)CC1	22749*	-1	-1	-3	0
CCCNCCC(c1ccco1)c1ccccc1OC (configuration not stated)	16663*	-8	-6	i	-2
CCCN1Cc2cccc(C(=O)Nc3cc(OC)cc(OC)c3)c2C1=O	22619*	-8	2	0	1
COc1cc2[nH]c(=S)n(NC(=O)c3ccccc3)c(=O)c2cc1OC	16796*	0	0	+	-1
O=C(CSc1ncnc2scc(-c3ccc(F)cc3)c12)c1ccc2c(c1)OCCO2	2391	2	-4	0	0
CN(Cc1ccc(F)cc1)S(=O)(=O)c1nnc(NC(=O)c2ccccc2Br)s1	4484	-1	-2	0	-1
CN(C)S(=O)(=O)c1ccc(C(=O)NNC(=O)C2COc3ccccc3O2)cc1 (configuration not stated)	2450	1	-6	i	0
Cc1ccnc(NC(=O)C(C)n2cc([N+](=O)[O-])cn2)c1 (configuration not stated)	3486	-8	-8	0	-4
COc1ccc(N=Cc2c(O)n(-c3cccc(C)n3)c(=O)c3ccccc23)c(OC)c1	3217	63*	u	i	4
CCc1cccc(N(C(=O)c2csnn2)C(C(=O)NC(C)(C)C)c2ccncc2)c1 (configuration not stated)	4452	0	-5	2	-2
CC(C)(C)C1CCC(=NNc2ncc(C(F)(F)F)cc2Cl)CC1 (configuration not stated)	22794*	-1	-2	2	u
SMILES	Bead autofluor	Anthrax LF prot	BoNT F protease	BH1578 lux ind	BoNT A protease
Cc1ccc(CNC(=O)c2sc3nc4c(c(C(F)(F)F)c3c2N)CCC4)cc1	24632*	1	-1	-3	u
CC(=O)N1c2ccc(S(=O)(=O)N3CCCCC3)cc2CC1C(=O)NCc1ccccc1C (configuration not stated)	5010	8	10	0	6
COc1ccccc1NC(=O)c1ccccc1-c1nc(-c2ccccc2OC)no1	21774*	-4	-6	-1	-5
COc1ccc(-c2nc(CN3CCC(C(=O)NC4CC4)CC3)c(C)o2)cc1OC	5203	3	5	0	0
CCN(CC)CCNc1c(C)cc(CO)c(Cl)c1C	2959	-4	3	0	0
COC(=O)c1ccccc1NC(=O)c1cc(-c2cccs2)on1	20518*	-1	2	i	1
O=C1CC(SCCO)C(=O)N1c1ccccc1 (configuration not stated)	23642*	-2	-2	0	-1
O=C(CN1C(=O)NC2(CCCCCCC2)C1=O)Nc1cccc(Br)c1	6523	0	-4	i	0
Cc1ccc(S(=O)(=O)N2CCCC2C(=O)N(C)Cc2cccs2)cc1 (configuration not stated)	19722*	0	1	i	u
CCC1(C)Cc2ccccc2C(=S)N1 (configuration not stated)	1995	-3	0	-7	0
CC(=O)Nc1cccc(NC(=O)C(=O)c2cn(CC(=O)N3CCCC3)c3ccccc23)c1	3752	1	8	2	0
COc1ccc(OC)cc1	4093	0	-8	-1	0
COC(=O)c1cccc(NC(=O)c2ccco2)c1	2465	6	2	i	1
CCOc1ccc(N2CSC(=S)N(c3ccc(OCC)cc3)C2)cc1	3691	32*	u	i	0
CC(=O)c1cccc(NC(=O)Cc2cccs2)c1	23709*	-2	0	-2	0
COc1ccc(CC(=O)NCc2ccccc2)cc1OC	4181	-2	u	0	-1
Cc1cc(C)c2[nH]c(=O)c(C(c3nnnn3CC3CCCO3)N3CCC(C)CC3)cc2c1 (configuration not stated)	26168*	-1	-3	i	u
CCCN(CCC)CCNC(=O)C(NS(=O)(=O)c1ccc2c(c1)CCC(=O)N2)c1ccccc1 (configuration not stated)	23934*	-3	-4	3	-2
Cc1cc(NS(=O)(=O)c2ccc(CC(C)C)cc2)no1	18585*	-2	3	-1	3
CC(C)Cc1nnc(NC(=O)c2ccc3c(=O)n4c(nc3c2)CCC4)s1	x	x	x	i	x
COC(=O)c1cccc(S(=O)(=O)N(Cc2ccco2)Cc2cc3ccc(OC)cc3[nH]c2=O)c1	24753*	-1	-4	-1	-4
CCN(CC)C(=O)c1ccc(NS(=O)(=O)c2ccccc2)cc1	3742	2	6	i	1
CCCNS(=O)(=O)c1ccc(NC(=O)Cc2cccs2)cc1	2506	-4	u	x	0
CCSc1nnc(-c2cccnc2)n1-c1ccc(Cl)c(C)c1	17981*	-8	8	0	6
